The results in this text go back to PubChem BioAssay (NCI).

Some test systems named below: NCI-H23 lung; NCI-H522 lung; 786-0 renal; MDA-MB-231 breast; UACC-62 melanoma; LOX IMVI melanoma; CCRF-CEM leukemia; MOLT-4 leukemia; SR leukemia; OVCAR-8 ovarian; OVCAR-5 ovarian; OVCAR-4 ovarian; SK-OV-3 ovarian; IGROV1 ovarian; HS 578T breast; T-47D breast; SW-620 colon; MCF7 breast; HCT-116 colon; KM12 colon.
Assay in all cases: NCI-60 one-dose screen, 48 h (100 = growth as untreated, 0 = no growth, -100 = all killed)
Holding throughout (conditions): 10 µM

This is part of a sample that, as a whole, favours compounds with a hit. Of some 83,000 tested, about 20% had one in any assay.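 Testing used 96-well plates and a 48-hour single-concentration exposure. Example: -40 means 40% of the starting cells died.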 Activity calls are given as the source filed them. How the source made its calls: active means growth percent below 10; inactive means the rest.

`CC(=O)O[C@@H]1C[C@H]2O[C@@H]3C=C(C)CC[C@]3(C)[C@]1(C)[C@]21CO1`: the growth in the assay on NCI-H23 lung is 7.96% (active); in the assay with NCI-H522 lung it was 2.05% (active); in the assay with 786-0 renal it was 7.07% (active); in the assay on MDA-MB-231 breast it was 4.27% (active); in the assay with UACC-62 melanoma, 2.75% (active); with LOX IMVI melanoma, -41.5% (active). Moreover, the growth with CCRF-CEM leukemia is -3.18% (active); in the assay on MOLT-4 leukemia, -9.55% (active); with SR leukemia, 0.874% (active); in the assay on OVCAR-8 ovarian, 8.44% (active); in the assay with OVCAR-5 ovarian, 84.3% (inactive); with OVCAR-4 ovarian, -1.86% (active). Further, the growth in the assay on SK-OV-3 ovarian is 18.1% (inactive); in the assay with IGROV1 ovarian it was 22.8% (inactive); in the assay on HS 578T breast it was 22.7% (inactive); in the assay with T-47D breast, -2.72% (active); in the assay with SW-620 colon it was 7.09% (active); in the assay with MCF7 breast it was 3.89% (active). The figures for the growth with HCT-116 colon and with KM12 colon were 0.731% (active) and 27.4% (inactive), respectively.
With `CN1C(=O)[C@]23SSC1(C)C(=O)N2[C@H]1Nc2ccccc2C1([C@@]12c4ccccc4N[C@@H]1N1C(=O)C4(C)SS[C@]1(C(=O)N4C)[C@H]2O)[C@@H]3O` (stereo partly drawn), the growth was -66.4% (active) in the assay with NCI-H23 lung; -84.4% (active) in the assay with NCI-H522 lung; -99.1% (active) in the assay on 786-0 renal; -52.1% (active) in the assay on MDA-MB-231 breast; -79.2% (active) in the assay with UACC-62 melanoma; -89.9% (active) in the assay with LOX IMVI melanoma. The growth with CCRF-CEM leukemia was 1.4% (active); in the assay on MOLT-4 leukemia, -20.6% (active); with SR leukemia, 0.169% (active); in the assay with OVCAR-8 ovarian, -76.1% (active); in the assay on OVCAR-5 ovarian, -66.2% (active); in the assay with OVCAR-4 ovarian it was -98.7% (active). Besides, the growth in the assay on SK-OV-3 ovarian is -98.8% (active); with IGROV1 ovarian it was -71.7% (active); in the assay with HS 578T breast, -49.4% (active); in the assay on T-47D breast it was -81.3% (active); in the assay on SW-620 colon, -88.2% (active); in the assay with MCF7 breast, -77.4% (active). In addition, the values for the growth in the assay with HCT-116 colon and with KM12 colon were -99.5% (active) and -94.4% (active), respectively.
In the case of `CC1=C[C@H]2O[C@@H]3C[C@H]4OC(=O)/C=C\C=C\[C@H]([C@@H](C)O)OCC/C(C)=C/C(=O)OC[C@@]2(CC1)[C@]4(C)[C@]31CO1`, the growth in the assay on NCI-H23 lung was -36.1% (active); with NCI-H522 lung, -39.3% (active); in the assay with 786-0 renal, -43.6% (active); in the assay with MDA-MB-231 breast it was -29.6% (active); in the assay on UACC-62 melanoma, -58.6% (active); in the assay with LOX IMVI melanoma it was -81.1% (active). Also, the growth in the assay with CCRF-CEM leukemia is -11.5% (active); in the assay on MOLT-4 leukemia, -18.5% (active); with SR leukemia, -9.9% (active); in the assay on OVCAR-8 ovarian it was -24.4% (active); in the assay on OVCAR-5 ovarian, -14.8% (active); with OVCAR-4 ovarian it was -22.1% (active). Further, the growth in the assay with SK-OV-3 ovarian is -23.5% (active); with IGROV1 ovarian, -10.7% (active); in the assay with HS 578T breast, -9.53% (active); in the assay with T-47D breast, -20% (active); in the assay with SW-620 colon it was 0.094% (active); in the assay on MCF7 breast, -10.6% (active). Further, the figures for the growth in the assay with HCT-116 colon and in the assay with KM12 colon were -28.7% (active) and 3.74% (active), respectively.
Regarding `CN(CCF)/N=N/c1nc[nH]c1C(N)=O`, the growth in the assay on NCI-H23 lung was 77% (inactive); in the assay on NCI-H522 lung it was 64.2% (inactive); in the assay with 786-0 renal, 41.8% (inactive); in the assay with MDA-MB-231 breast, 39.5% (inactive); in the assay with UACC-62 melanoma, 31.2% (inactive); with LOX IMVI melanoma it was 17.5% (inactive). For the same molecule, the growth was 20.8% (inactive) in the assay on CCRF-CEM leukemia; 18.7% (inactive) with MOLT-4 leukemia; 22.3% (inactive) with SR leukemia; 27% (inactive) in the assay with OVCAR-8 ovarian; 62.8% (inactive) in the assay with OVCAR-5 ovarian; 44.2% (inactive) in the assay on OVCAR-4 ovarian. Moreover, the growth with SK-OV-3 ovarian is -4.12% (active); with IGROV1 ovarian, 44% (inactive); in the assay with HS 578T breast, 93.1% (inactive); in the assay with T-47D breast, 57.3% (inactive); with SW-620 colon, 25.9% (inactive); in the assay with MCF7 breast, 36.2% (inactive). The growth was 24% (inactive) with HCT-116 colon and 58.9% (inactive) in the assay with KM12 colon.
On to `COC(=O)[C@H]1[C@@H](O)[C@@]2(O)c3c(OC)cc(OC)cc3O[C@@]2(c2ccc(OC)cc2)[C@@H]1c1ccccc1`, for which the growth with NCI-H23 lung was -12% (active); in the assay on NCI-H522 lung it was -28.7% (active); in the assay on 786-0 renal, 0.303% (active); with MDA-MB-231 breast it was -5.45% (active); in the assay on UACC-62 melanoma, -14.9% (active); in the assay with LOX IMVI melanoma, -38.6% (active). The growth in the assay on CCRF-CEM leukemia is 4.76% (active); in the assay on MOLT-4 leukemia it was 2.37% (active); with SR leukemia, 13.2% (inactive); in the assay on OVCAR-8 ovarian it was -11.6% (active); with OVCAR-5 ovarian it was -6.47% (active); with OVCAR-4 ovarian, 2.23% (active). Moreover, the growth was -12.2% (active) in the assay on SK-OV-3 ovarian; -17.3% (active) with IGROV1 ovarian; -5.48% (active) with HS 578T breast; -11.7% (active) in the assay with T-47D breast; 3.66% (active) with SW-620 colon; -0.926% (active) in the assay on MCF7 breast. The growth with HCT-116 colon was -6.31% (active); with KM12 colon, 3.23% (active).
For the molecule `CC(=O)O[C@@H]1[C@@H]2O[C@H]2[C@@](C)(O)C(=O)[C@@H](C)C/C=C/[C@H]2[C@@H]3O[C@]3(C)[C@@H](C)C3[C@H](Cc4ccccc4)NC(=O)[C@@]312` (stereo partly drawn), the growth is 70.4% (inactive) in the assay with NCI-H23 lung; 18.2% (inactive) in the assay on NCI-H522 lung; 24.3% (inactive) with 786-0 renal; 22% (inactive) with MDA-MB-231 breast; 78.8% (inactive) in the assay with UACC-62 melanoma; 14.7% (inactive) in the assay with LOX IMVI melanoma. In addition, the growth with CCRF-CEM leukemia was 44.2% (inactive); in the assay on MOLT-4 leukemia it was 67.9% (inactive); with SR leukemia it was 60.7% (inactive); in the assay on OVCAR-8 ovarian, 84.4% (inactive); in the assay with OVCAR-5 ovarian, 96.3% (inactive); in the assay with OVCAR-4 ovarian, 55.8% (inactive). Besides, the growth in the assay on SK-OV-3 ovarian was 22.9% (inactive); in the assay on IGROV1 ovarian it was 54.7% (inactive); in the assay with HS 578T breast it was 4.92% (active); with T-47D breast, 33.6% (inactive); in the assay on SW-620 colon, 55.5% (inactive); in the assay on MCF7 breast it was 56.8% (inactive). For the same molecule, the results for the growth with HCT-116 colon and in the assay with KM12 colon were 54.9% (inactive) and 66.6% (inactive), respectively.
With `COc1cc(OC)c(S(=O)(=O)N(CCCl)CCCl)cc1C(=O)/C=C/c1ccc(Cl)cc1`, the growth in the assay with NCI-H522 lung is 83.5% (inactive); in the assay on 786-0 renal, 64.4% (inactive); with MDA-MB-231 breast it was 67.1% (inactive); in the assay with UACC-62 melanoma, 51.1% (inactive); in the assay on CCRF-CEM leukemia, 16.4% (inactive); with MOLT-4 leukemia, 58.8% (inactive). The growth in the assay on SR leukemia was 10.1% (inactive); in the assay with OVCAR-8 ovarian, 59.8% (inactive); in the assay on OVCAR-5 ovarian, 107% (inactive); in the assay on OVCAR-4 ovarian it was 83.4% (inactive); with SK-OV-3 ovarian, 79% (inactive); with IGROV1 ovarian it was 76.3% (inactive). Also, the growth was 78.6% (inactive) in the assay with HS 578T breast; 74.4% (inactive) with T-47D breast; 48.7% (inactive) with SW-620 colon; 15.8% (inactive) in the assay on MCF7 breast; 49.2% (inactive) in the assay with HCT-116 colon; 23.4% (inactive) with KM12 colon.
